The values that follow come from PubChem BioAssay (EPA / NIEHS).

Experiment [1] concerns the target Estrogen receptor (Homo sapiens) + Estrogen receptor beta (Homo sapiens) (UniProt P03372+Q92731). Kind of experiment: OT_ER_ERaERb_1440: Odyssey Thera (OT) 24-hour HEK293T Protein-Complementation Assay for Estrogen Receptor-alpha/-beta Homodimer (AID 2283356).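 Also: heteromer of ER alpha and ER beta binding domains; hits raise reporter fluorescence and both agonists and antagonists give an increase.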 The gist of the method: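 Heterodimerisation of ERα (aa 310-547) and ERβ (aa 263-489) ligand binding domains was tracked as fluorescence gain in stably transfected HEK293T cells following 24 h dosing, normalised to DMSO controls.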

Experiment [2] concerns the target human Peroxisome Proliferator-activated Receptor alpha (PPARa), PPARA (gene 5465) (UniProt Q07869). Description: NVS_NR_hPPARa: NovaScreen (NVS) Nuclear Receptor Binding Assay for human Peroxisome Proliferator-activated Receptor alpha (PPARa) (AID 2283359).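 Also: activity means loss of TR-FRET signal versus DMSO baseline.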 The gist of the method:
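Cell-free TR-FRET binding assay with extracted PPARα protein, read 1 h after dosing. Primary screen in duplicate at 25 uM, with actives retested in concentration series. Loss of signal versus DMSO.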

In experiment [3] the target is Peroxisome proliferator-activated receptor gamma (Homo sapiens) (UniProt P37231). Description: NVS_NR_hPPARg: NovaScreen (NVS) Nuclear Receptor Binding Assay for human Peroxisome Proliferator-activated Receptor gamma (PPARg) (AID 2283370). An outline of the steps:
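Fluorescence polarization measures competitive binding to extracted PPARg in a cell-free format. Reading is taken at 2 h; activity is signal loss relative to DMSO. Screening at 25 uM in duplicate preceded confirmatory dose series.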

Experiment [4] deals with Norway rat Vesicular Monoamine Transporter (VMAT2), neurotransmitter transporter, Slc18a2 (gene 25549) (UniProt Q01827). Description: NVS_TR_rVMAT2: NovaScreen (NVS) Transporter Assay for Norway rat Vesicular Monoamine Transporter (VMAT2), neurotransmitter transporter (AID 2283376).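 Also: actives lower the bound radioligand signal below the DMSO level.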 The gist of the method: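 Radioligand displacement binding on rat forebrain tissue preparation, filter-based scintillation read-out 1 hour after dosing. Primary screen in duplicate at 25 uM, then concentration series for actives; loss of signal versus DMSO.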

In the next experiment the target is PGR (gene 5241) (UniProt P06401). Description: NVS_NR_hPR: NovaScreen (NVS) Nuclear Receptor Binding Assay for human Progestron Receptor (PR) (AID 2283360).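 Also: active means loss of bound radioligand signal versus DMSO baseline.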 An outline of the steps: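 Cell-free radioligand binding using receptor protein extracted from T47D cells, read by scintillation counting 18 hours after dosing. Loss of signal relative to DMSO baseline indicates displacement; primary screen single concentration 25 uM in duplicate, actives followed in concentration series.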

The target in experiment [5] is Nuclear receptor subfamily 1 group I member 2 (Homo sapiens) (UniProt O75469). Description: NVS_NR_hPXR: NovaScreen (NVS) Nuclear Receptor Binding Assay for human Pregnane X Receptor (PXR) (AID 2283365).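 Also: a drop in FRET signal versus DMSO baseline means the compound binds.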 The gist of the method: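 Binding was measured by time-resolved fluorescence resonance energy transfer after a 2 h exposure of extracted human PXR protein without cells. Compounds were first tested at 25 uM in duplicate, with concentration series for actives; DMSO defined baseline.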

Experiment [6] concerns the target guinea pig Sigma Receptor, Non-selective Binding, SIGMAR1 (gene 100135589) (UniProt Q60492). Description: NVS_OR_gSIGMA_NonSelective: NovaScreen (NVS) Nuclear Receptor Binding Assay for guinea pig Sigma Receptor, Non-selective Binding (AID 2283367). An outline of the steps: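 Radioligand displacement on guinea pig brain membranes, read by filter-based scintillation counting 1 h after dosing. Loss of signal versus DMSO; initial duplicate single-point screen at 25 uM, actives followed in concentration series.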

Experiment [7] relates to guinea pig Dopamine Transporter (DAT), gene 100714898. Kind of experiment: NVS_TR_gDAT: NovaScreen (NVS) Transporter Assay for guinea pig Dopamine Transporter (DAT) (AID 2283369).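 Also: active compounds lower bound radioligand signal relative to DMSO.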 The gist of the method:
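Test chemicals were incubated 2 h with guinea pig striatal membranes and a radioligand; bound label was separated by filtration and counted. Screening ran at 25 uM, followed by concentration-response testing to a 50 uM maximum.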

Experiment [8] has as its target human Serotonin Transporter (SERT), SLC6A4 (gene 6532) (UniProt P31645). Description: NVS_TR_hSERT: NovaScreen (NVS) Transporter Assay for human Serotonin Transporter (SERT) (AID 2283372). The gist of the method:
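Radioligand binding to native SERT in human platelet membranes, read by filter-based scintillation counting 1 h after dosing. Primary screen in duplicate at 25 uM; actives followed up in concentration series; loss of signal versus DMSO baseline.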

The target in experiment [9] is human Dopamine Transporter (DAT), SLC6A3 (gene 6531) (UniProt Q01959). Kind of experiment: NVS_TR_hDAT: NovaScreen (NVS) Transporter Assay for human Dopamine Transporter (DAT) (AID 2283374).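 Also: activity means loss of bound radioligand signal relative to DMSO.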 An outline of the steps:
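Cell-free radioligand displacement binding at human DAT, 1 h after dosing, with filtration and scintillation counting. Primary screen in duplicate at 25 uM, actives then in concentration series. Loss of bound signal versus DMSO scored.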

Experiment [10] deals with rat Serotonin Transporter (SERT), Slc6a4 (gene 25553) (UniProt P31652). Kind of experiment: NVS_TR_rSERT: NovaScreen (NVS) Transporter Assay for rat Serotonin Transporter (SERT) (AID 2283375). The gist of the method: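 Steps: rat forebrain membranes dosed with chemical (25 uM duplicate primary; concentration series for actives); 1 h incubation; labelled ligand bound, filtered, counted by scintillation. Activity scored as signal loss vs DMSO.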

Experiment [11] has as its target human Thyroid Receptor Alpha (TRa), THRA (gene 7067) (UniProt P10827). Kind of experiment: NVS_NR_hTRa_Antagonist: NovaScreen (NVS) Nuclear Receptor Binding Assay for human Thyroid Receptor Alpha Antagonism (TRa) (AID 2283362). An outline of the steps: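 Chemicals were first screened in duplicate at 25 uM, then actives were retested in concentration series. Binding to the extracted receptor was measured 1 h after dosing by AlphaLISA chemiluminescence, with decreased signal versus DMSO scored as activity.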

Experiment [12] addresses Retinoic acid receptor alpha (Homo sapiens) (UniProt P10276). Description: NVS_NR_hRAR_Antagonist: NovaScreen (NVS) Nuclear Receptor Binding Assay for human Retinoic Acid Alpha Receptor Antagonism (RAR) (AID 2283358). The gist of the method:
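Cell-free TR-FRET binding assay with extracted human RARalpha in antagonist mode, read 2 h after dosing. Loss of signal was fitted relative to DMSO; the primary screen used 25 uM in duplicate, with concentration series on follow-up.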

For experiment [13] the target is unchanged. Description: NVS_NR_hRARa_Agonist: NovaScreen (NVS) Nuclear Receptor Binding Assay for human Retinoic Acid Alpha Receptor Agonism (RAR) (AID 2283361). An outline of the steps:
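Cell-free TR-FRET binding readout with extracted receptor protein, read 2 hours after dosing; gain-of-signal fitted relative to DMSO. Screened in duplicate at 25 uM, actives then run in concentration-response.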

The subject of experiment [14] is rat Norepinephrine Transporter (NET), gene 83511. Kind of experiment: NVS_TR_rNET: NovaScreen (NVS) Transporter Assay for rat Norepinephrine Transporter (NET) (AID 2283373). An outline of the steps: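 Rat forebrain membranes; radioligand binding measured by filter-based scintillation counting 1 hour after dosing. Loss of specific binding versus DMSO baseline scored; primary screen in duplicate at 25 uM, actives followed up in concentration series.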

“And” between values parts separate entries of the source, which are not always exact repeats. Equal entries are not always repeated. Results filed as inconclusive are left out. The source made the active and inactive calls. The calls were made as follows: active = hit-call score of the fitted dose curve at least 0.9, where 1 is the maximum; inconclusive = response in the unintended direction; inactive = score below 0.9.

Chain of Peroxisome proliferator-activated receptor gamma (Homo sapiens) (P37231 whole entry, looked up): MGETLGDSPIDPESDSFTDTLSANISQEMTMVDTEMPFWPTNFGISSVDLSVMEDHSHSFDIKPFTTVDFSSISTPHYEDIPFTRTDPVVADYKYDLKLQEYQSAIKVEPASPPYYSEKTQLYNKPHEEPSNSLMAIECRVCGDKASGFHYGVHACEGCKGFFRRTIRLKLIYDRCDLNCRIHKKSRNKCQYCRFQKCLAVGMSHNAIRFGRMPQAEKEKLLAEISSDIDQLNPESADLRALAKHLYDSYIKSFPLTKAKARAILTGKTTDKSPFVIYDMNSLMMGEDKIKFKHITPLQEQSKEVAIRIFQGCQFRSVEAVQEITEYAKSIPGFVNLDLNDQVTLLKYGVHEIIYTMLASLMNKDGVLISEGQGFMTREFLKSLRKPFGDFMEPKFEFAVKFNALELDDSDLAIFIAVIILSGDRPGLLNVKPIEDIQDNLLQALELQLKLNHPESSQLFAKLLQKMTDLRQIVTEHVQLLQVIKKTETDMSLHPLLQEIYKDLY
Chain of human Peroxisome Proliferator-activated Receptor alpha (PPARa), PPARA (gene 5465) (Q07869 whole entry, looked up): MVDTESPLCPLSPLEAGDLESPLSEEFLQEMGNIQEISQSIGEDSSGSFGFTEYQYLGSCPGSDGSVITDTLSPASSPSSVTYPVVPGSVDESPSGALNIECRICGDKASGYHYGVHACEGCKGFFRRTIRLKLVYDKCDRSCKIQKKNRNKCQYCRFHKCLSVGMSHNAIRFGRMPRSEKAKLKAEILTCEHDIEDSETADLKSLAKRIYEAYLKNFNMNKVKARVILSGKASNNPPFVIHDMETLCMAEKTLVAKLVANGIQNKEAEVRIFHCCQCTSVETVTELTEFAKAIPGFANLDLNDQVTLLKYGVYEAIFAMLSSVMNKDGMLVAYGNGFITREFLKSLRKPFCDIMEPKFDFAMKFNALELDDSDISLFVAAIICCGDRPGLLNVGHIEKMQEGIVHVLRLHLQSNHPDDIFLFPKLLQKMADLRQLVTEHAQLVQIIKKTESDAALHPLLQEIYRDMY
Chain of human Dopamine Transporter (DAT), SLC6A3 (gene 6531) (Q01959 whole entry, looked up): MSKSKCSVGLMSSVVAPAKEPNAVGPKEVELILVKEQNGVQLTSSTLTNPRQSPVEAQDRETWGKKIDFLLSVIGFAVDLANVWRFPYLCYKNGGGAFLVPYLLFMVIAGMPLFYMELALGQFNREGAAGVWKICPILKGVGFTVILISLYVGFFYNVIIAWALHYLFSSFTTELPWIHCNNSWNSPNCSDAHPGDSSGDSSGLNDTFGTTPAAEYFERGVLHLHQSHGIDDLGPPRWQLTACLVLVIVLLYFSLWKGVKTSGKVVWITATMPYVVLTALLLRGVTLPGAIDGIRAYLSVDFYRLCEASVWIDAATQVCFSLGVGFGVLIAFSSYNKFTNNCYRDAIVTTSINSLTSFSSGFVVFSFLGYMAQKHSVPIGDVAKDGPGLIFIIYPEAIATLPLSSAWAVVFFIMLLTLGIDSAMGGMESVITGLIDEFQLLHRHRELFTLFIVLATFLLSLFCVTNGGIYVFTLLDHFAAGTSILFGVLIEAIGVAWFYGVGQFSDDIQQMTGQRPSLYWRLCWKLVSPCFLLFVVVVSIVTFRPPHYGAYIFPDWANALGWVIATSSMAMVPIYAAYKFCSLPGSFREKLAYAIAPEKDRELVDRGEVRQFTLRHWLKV
Chain of Nuclear receptor subfamily 1 group I member 2 (Homo sapiens) (O75469 whole entry, looked up): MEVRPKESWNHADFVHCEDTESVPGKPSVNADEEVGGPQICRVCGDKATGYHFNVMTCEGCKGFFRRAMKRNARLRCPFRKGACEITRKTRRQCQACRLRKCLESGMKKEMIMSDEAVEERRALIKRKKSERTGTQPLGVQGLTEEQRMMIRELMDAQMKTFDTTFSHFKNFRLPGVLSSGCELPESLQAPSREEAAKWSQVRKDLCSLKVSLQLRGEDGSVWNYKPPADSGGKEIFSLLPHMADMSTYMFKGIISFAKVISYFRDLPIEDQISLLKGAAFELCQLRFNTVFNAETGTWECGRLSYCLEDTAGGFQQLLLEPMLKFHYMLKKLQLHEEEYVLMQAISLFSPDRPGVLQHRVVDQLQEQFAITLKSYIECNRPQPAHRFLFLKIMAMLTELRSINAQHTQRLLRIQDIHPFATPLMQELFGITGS
Chain of Estrogen receptor (Homo sapiens) + Estrogen receptor beta (Homo sapiens) (P03372 whole entry, looked up, the tested form may be a part): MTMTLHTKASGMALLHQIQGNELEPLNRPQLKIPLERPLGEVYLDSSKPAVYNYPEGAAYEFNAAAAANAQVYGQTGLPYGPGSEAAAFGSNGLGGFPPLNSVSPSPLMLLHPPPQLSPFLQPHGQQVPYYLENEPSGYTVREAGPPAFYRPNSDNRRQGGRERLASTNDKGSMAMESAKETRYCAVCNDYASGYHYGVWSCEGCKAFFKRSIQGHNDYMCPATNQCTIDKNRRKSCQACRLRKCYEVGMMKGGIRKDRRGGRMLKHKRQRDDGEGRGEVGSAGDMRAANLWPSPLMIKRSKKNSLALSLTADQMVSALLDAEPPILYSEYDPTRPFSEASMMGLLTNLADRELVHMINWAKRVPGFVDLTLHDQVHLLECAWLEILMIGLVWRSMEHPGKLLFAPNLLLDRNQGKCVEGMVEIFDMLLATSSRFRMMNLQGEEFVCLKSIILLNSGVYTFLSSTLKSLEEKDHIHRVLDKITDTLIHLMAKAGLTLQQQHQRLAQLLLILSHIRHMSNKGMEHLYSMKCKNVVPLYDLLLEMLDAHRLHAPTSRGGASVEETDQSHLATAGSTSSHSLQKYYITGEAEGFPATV
Chain of Estrogen receptor (Homo sapiens) + Estrogen receptor beta (Homo sapiens) (Q92731 whole entry, looked up, the tested form may be a part): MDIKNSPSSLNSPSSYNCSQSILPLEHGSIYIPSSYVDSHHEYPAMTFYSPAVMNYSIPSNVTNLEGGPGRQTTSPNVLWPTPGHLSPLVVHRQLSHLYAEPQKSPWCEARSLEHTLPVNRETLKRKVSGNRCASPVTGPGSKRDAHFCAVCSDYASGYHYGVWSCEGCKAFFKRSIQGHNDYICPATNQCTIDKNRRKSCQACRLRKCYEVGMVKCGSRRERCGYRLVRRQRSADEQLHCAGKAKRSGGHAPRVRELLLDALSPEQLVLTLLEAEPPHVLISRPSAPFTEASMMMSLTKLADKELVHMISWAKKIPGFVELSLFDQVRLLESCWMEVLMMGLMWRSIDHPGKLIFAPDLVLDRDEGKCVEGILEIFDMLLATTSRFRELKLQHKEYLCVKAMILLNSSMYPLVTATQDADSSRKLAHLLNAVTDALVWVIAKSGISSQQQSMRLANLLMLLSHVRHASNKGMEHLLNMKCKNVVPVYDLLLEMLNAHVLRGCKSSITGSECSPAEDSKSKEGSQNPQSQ
Chain of Norway rat Vesicular Monoamine Transporter (VMAT2), neurotransmitter transporter, Slc18a2 (gene 25549) (Q01827 whole entry, looked up): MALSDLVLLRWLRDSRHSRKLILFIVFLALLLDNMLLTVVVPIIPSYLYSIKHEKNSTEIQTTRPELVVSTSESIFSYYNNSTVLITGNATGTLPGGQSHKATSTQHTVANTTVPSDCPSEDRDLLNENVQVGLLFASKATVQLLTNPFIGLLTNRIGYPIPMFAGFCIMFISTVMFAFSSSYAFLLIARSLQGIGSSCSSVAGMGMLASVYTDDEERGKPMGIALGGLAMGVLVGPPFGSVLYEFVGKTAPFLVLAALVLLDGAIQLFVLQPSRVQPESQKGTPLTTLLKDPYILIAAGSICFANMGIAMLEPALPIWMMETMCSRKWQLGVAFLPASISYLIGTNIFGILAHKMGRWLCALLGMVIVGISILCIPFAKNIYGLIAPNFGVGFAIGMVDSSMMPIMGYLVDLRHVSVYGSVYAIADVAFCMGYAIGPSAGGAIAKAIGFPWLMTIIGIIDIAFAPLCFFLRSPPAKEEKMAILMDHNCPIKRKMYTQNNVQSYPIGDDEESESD
Chain of PGR (gene 5241) (P06401 whole entry, looked up): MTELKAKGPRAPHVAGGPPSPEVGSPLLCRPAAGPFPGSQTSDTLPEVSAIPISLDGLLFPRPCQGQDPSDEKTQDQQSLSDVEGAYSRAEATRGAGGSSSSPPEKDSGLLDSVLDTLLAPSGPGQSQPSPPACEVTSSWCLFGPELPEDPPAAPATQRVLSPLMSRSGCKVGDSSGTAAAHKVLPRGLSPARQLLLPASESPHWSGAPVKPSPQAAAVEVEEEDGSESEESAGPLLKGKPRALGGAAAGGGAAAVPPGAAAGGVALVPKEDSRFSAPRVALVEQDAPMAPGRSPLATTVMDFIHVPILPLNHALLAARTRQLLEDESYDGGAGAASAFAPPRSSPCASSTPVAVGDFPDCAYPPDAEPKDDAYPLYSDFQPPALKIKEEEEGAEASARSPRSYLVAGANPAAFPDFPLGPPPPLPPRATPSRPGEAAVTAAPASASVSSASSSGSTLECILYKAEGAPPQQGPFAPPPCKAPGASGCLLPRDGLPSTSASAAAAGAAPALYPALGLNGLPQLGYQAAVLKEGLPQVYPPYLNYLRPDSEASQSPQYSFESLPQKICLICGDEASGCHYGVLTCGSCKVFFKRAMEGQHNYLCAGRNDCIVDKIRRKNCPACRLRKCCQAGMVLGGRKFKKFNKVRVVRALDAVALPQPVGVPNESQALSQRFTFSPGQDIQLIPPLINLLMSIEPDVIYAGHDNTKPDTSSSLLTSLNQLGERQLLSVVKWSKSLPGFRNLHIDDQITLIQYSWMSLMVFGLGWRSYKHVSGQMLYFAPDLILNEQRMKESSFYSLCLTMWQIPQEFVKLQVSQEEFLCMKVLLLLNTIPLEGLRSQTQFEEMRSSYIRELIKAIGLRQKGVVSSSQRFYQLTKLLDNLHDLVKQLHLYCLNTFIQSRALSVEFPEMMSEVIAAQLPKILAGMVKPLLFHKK
Chain of guinea pig Sigma Receptor, Non-selective Binding, SIGMAR1 (gene 100135589) (Q60492 whole entry, looked up): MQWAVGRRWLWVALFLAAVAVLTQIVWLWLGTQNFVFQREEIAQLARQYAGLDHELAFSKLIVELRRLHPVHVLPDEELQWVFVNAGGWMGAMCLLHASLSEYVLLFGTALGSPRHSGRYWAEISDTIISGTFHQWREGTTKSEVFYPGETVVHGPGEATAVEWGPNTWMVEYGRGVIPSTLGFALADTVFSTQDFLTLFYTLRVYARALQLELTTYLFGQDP

For `Cc1cc2c3c(c1)C(c1ccccc1)=N[C@@H](NC(=O)c1ccncc1)C(=O)N3CC2`, the outcome in experiment [1], in experiment [2] and in [4] was inactive. Further, in experiment [3], the AC50 – broadly, the concentration giving half of the maximal activity seen – was 4.96 µM (active).

Regarding `Oc1c(Cl)c(Cl)c(Cl)c(Cl)c1Cl`, the compound was classed as inactive (in experiment [2]; in the experiment with PGR (gene 5241); in experiment [3]).

With `Clc1ccc(C(c2ccccc2Cl)C(Cl)(Cl)Cl)cc1` (stereo not given), in [5], the compound was classed as inactive.

As for `CCCCCCCCCC[N+](C)(C)CCCCCCCCCC`, the outcome in experiment [1] and in experiment [3] was inactive. In addition, the concentration at half-maximal activity (AC50) is 0.861 µM (active) in experiment [2]; 0.432 µM (active) in experiment [6]; 25 µM (active) in experiment [7]; 13.4 µM (active) in [8]; 5.73 µM (active) in experiment [9]; 12.6 µM (active) in [10]. In experiment [4], the AC50 was 13.4 µM (active).

Take `COc1ccc(O)c(C(C)(C)C)c1`: the AC50 in [1] is 53.1 µM (active); in experiment [11], 19.3 µM (active); in experiment [7], 16.6 µM (active); in [9] it was 8.78 µM (active). Also, the result in [3] was inactive.

With `O=NN(c1ccccc1)c1ccccc1`, the result (with PGR (gene 5241); in experiment [7]; in experiment [3]) was inactive.

For `Cc1cccc(C)c1N`, the result in experiment [1] was inactive. In addition, in [3], the AC50 was 0.0218 µM (active).

For the compound `Nn1cnnc1`, the result in experiment [1] and in [3] was inactive. For the same compound, the half-maximal activity concentration (AC50) in experiment [4] was 10.9 µM (active).

As to `O=S(=O)(O)C(F)(F)C(F)(F)C(F)(F)C(F)(F)C(F)(F)C(F)(F)F`, the result in [2], in experiment [11] and in experiment [3] was inactive.

On to `Cc1cc(-c2ccc(N)c(C)c2)ccc1N`, for which the call in [12] and in experiment [5] was inactive. Moreover, in [9], the AC50 was 19.5 µM (active).

On to `CO/C=C(/C(=O)OC)c1ccccc1COc1cccc(C(F)(F)F)n1`, for which the result in experiment [1] and in experiment [3] was inactive.

Take `Cc1cc(O)ccc1Cl`: in experiment [1], the concentration at half-maximal activity (AC50) is 43.7 µM (active). In experiment [7], the call was inactive.

As to `COS(=O)(=O)OC`, the compound was called inactive in experiment [13] and in experiment [6].

For `CCCCCCCCCc1ccc(O)cc1`, the AC50 in experiment [1] was 36.2 µM (active) and 36 µM (active) and 48.1 µM (active). The compound was classed as inactive in experiment [13], in [11] and in experiment [3].

As to `Cc1ccc(O)c(C)c1`, the outcome (in experiment [1]; in experiment [2]; with PGR (gene 5241)) was inactive.

For the compound `CC(C)(O)C(=O)Nc1ccc([N+](=O)[O-])c(C(F)(F)F)c1`, the outcome (in [1]; in experiment [2]; in the experiment with PGR (gene 5241); in experiment [5]) was inactive.

For the compound `O=C(O)C(F)(F)C(F)(F)C(F)(F)C(F)(F)C(F)(F)C(F)(F)C(F)(F)C(F)(F)C(F)(F)F`, the figures for the AC50 in experiment [5] and in experiment [3] were 25 µM (active) and 8.21 µM (active), respectively.

Take `CC(c1ccc(O)cc1)(c1ccc(O)cc1)c1ccc(O)cc1`: in experiment [3], the half-maximal activity concentration (AC50) is 4.96 µM (active).

Consider `Cc1ccccc1[N+](=O)[O-]`, for which the result (in experiment [1]; with PGR (gene 5241)) was inactive.

Consider `O=C(O)C(F)(F)C(F)(F)C(F)(F)C(F)(F)C(F)(F)F`, for which the outcome in experiment [1] and in experiment [2] was inactive.

`ClC(Cl)=C(c1ccc(Cl)cc1)c1ccc(Cl)cc1`: the compound was called inactive in experiment [2], in experiment [11], in [9] and in experiment [4].

`ClC1=C(Cl)[C@]2(Cl)[C@@H]3[C@@H]4C[C@@H]([C@H]5O[C@@H]45)[C@@H]3[C@@]1(Cl)C2(Cl)Cl`: the outcome in experiment [13] and in experiment [3] was inactive.

Consider `CCC(C)c1cc([N+](=O)[O-])cc([N+](=O)[O-])c1O` (stereo not given), for which the outcome in [1] and in experiment [3] was inactive.

Take `O=C(NC(=O)c1cc(F)c(F)cc1Cl)Nc1cc(F)ccc1N1CCC(C(=O)O)CC1`: the compound was classed as inactive in experiment [3].

As to `OCC(O)CO`, the outcome in experiment [1] and in [2] was inactive. Further, the AC50 in [5] was 5.1 µM (active).

For the compound `CC(C)C(=O)OCC(C)(C)C(OC(=O)C(C)C)C(C)C` (stereo not given), the outcome in experiment [1] and in experiment [3] was inactive.

For `Nc1ccc(-c2ccc(N)cc2)cc1`, the outcome in experiment [1], in experiment [3] and in experiment [9] was inactive. For the same compound, the AC50 in [6] is 25 µM (active); in experiment [7], 12.8 µM (active); in [14] it was 14.3 µM (active).
